Results published in PubChem BioAssay (EPA / NIEHS).
Inconclusive results are not listed. Activity calls are given as the source filed them. The calls were made as follows, unless noted: active = hit-call score of the fitted dose curve at least 0.9, where 1 is the maximum; inconclusive = response in the unintended direction; inactive = score below 0.9.

Target: X-box-binding protein 1 (Homo sapiens) (UniProt P17861)
Sequence (P17861 whole entry, looked up): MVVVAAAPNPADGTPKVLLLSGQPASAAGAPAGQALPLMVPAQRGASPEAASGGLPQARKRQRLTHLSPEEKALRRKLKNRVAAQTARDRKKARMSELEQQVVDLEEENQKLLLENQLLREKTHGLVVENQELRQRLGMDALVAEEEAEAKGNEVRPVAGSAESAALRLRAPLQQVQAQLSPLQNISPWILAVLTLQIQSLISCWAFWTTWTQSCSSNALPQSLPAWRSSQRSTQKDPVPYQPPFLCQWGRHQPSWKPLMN
Experiment: ATG_Xbp1_CIS: Attagene CIS-FACTORIAL HepG2 Assay for human X-box Binding Protein 1 (XBP1) (AID 2282972; active = hit-call score of the fitted dose curve at least 0.9, where 1 is the maximum; inactive = score below 0.9)
Settings: HepG2 XBP1 cis-element reporter, Attagene multiplex; actives raise or lower the signal
In short: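 After a 24-hour chemical exposure of HepG2 cells carrying cis-regulated reporters, reporter mRNA levels are assessed. Quantification uses RT-PCR, 6-FAM labelling and capillary electrophoresis. Gain- or loss-of-signal is fitted against DMSO.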
In the case of `CCOC=O`, the outcome was “inactive”.
In the case of `O=C1C=CC(=O)N1c1cccc(N2C(=O)C=CC2=O)c1`, the outcome was “inactive”.
For `COC1=CC(=O)C[C@@H](C)[C@]12Oc1c(Cl)c(OC)cc(OC)c1C2=O`, the outcome was “inactive”.
For `Cc1ccccc1OCC(=O)O`, the outcome was “inactive”.
In the case of `CCOC(=O)c1nc(C(Cl)(Cl)Cl)n(-c2ccc(Cl)cc2Cl)n1`, the AC50 was 178 µM (active).
For `O=C(F)C(F)(F)C(F)(F)C(F)(F)C(F)F`, the outcome was “inactive”.
For `O=C1Cc2ccccc2N1c1c(Cl)cccc1Cl`, the outcome was “inactive”.
In the case of `COCC1CCC(CO)CC1` (stereo not drawn), the outcome was “inactive”.
In the case of `Brc1cc(Br)c(Oc2c(Br)cc(Br)c(Br)c2Br)cc1Br`, the outcome was “inactive”.
For `CCCCCCCCC1CCC(=O)O1` (stereo not drawn), the outcome was “inactive”.
With `Oc1c(Cl)ccc(Cl)c1Cl` the outcome was “inactive”.
With `CC1CCC(C(=O)O)CC1` (stereo not drawn) the outcome was “inactive”.
For `CC(C)(c1ccc(Oc2ccc(N)cc2)cc1)c1ccc(Oc2ccc(N)cc2)cc1`, the outcome was “inactive”.
With `C=CC(=O)OCC(CO)(COCC(COC(=O)C=C)(COC(=O)C=C)COC(=O)C=C)COC(=O)C=C` the AC50 was 2.87 µM (active).
For `N=C(N)c1ccc(OCCCCCOc2ccc(C(=N)N)cc2)cc1`, the AC50 was 48.1 µM (active).
In the case of `O=P(O)(O)CCC(F)(F)C(F)(F)C(F)(F)C(F)(F)C(F)(F)C(F)(F)F`, the outcome was “inactive”.
With `O=C(OC(=O)C(F)(F)C(F)(F)F)C(F)(F)C(F)(F)F` the outcome was “inactive”.
For `Clc1ccc2c(Cl)ccnc2c1`, the outcome was “inactive”.
For `CCc1ccccc1O`, the outcome was “inactive”.
In the case of `CCCCCCCCCC=CCC1CC(=O)OC1=O` (stereo not drawn), the outcome was “inactive”.
With `CCCCC(CC)C(=O)OCCOCCOCCOCCOC(=O)C(CC)CCCC` (stereo not drawn) the outcome was “inactive”.
With `FC(F)=C(F)C(F)(F)C(F)(F)C(F)(F)C(F)F` the outcome was “inactive”.
In the case of `O=CC(F)(F)C(F)(F)C(F)(F)F`, the outcome was “inactive”.
In the case of `COC(=O)CC(C(C)=O)C(=O)OC` (stereo not drawn), the outcome was “inactive”.
In the case of `O=C(c1cc(O)c(O)c(O)c1)c1ccc(O)c(O)c1O`, the outcome was “inactive”.
For `COc1ccccc1NC(=O)c1cc2ccccc2cc1O`, the AC50 was 25.8 µM (active).
For `CCCCCCOC(=O)c1ccc(O)cc1`, the AC50 was 54.6 µM (active).
In the case of `CCCCc1oc2ccccc2c1C(=O)c1cc(I)c(OCCN(CC)CC)c(I)c1`, the AC50 was 26.4 µM (active).
With `CC(=O)Nc1ccc(S(N)(=O)=O)cc1` the outcome was “inactive”.
With `c1cc[nH]c1` the outcome was “inactive”.
With `O=C(O)CCC(F)(F)C(F)(F)C(F)(F)C(F)(F)C(F)(F)F` the outcome was “inactive”.
With `O=CC(F)(F)C(F)(F)C(F)(F)C(F)F` the outcome was “inactive”.
For `FC1(F)C=CC(F)(F)C1(F)F`, the outcome was “inactive”.
For `Cc1cc(Cc2cc(C)cc(C(C)(C)C)c2O)c(O)c(C(C)(C)C)c1`, the AC50 was 25 µM (active).
With `Oc1ccc(Cc2ccccc2O)cc1` the outcome was “inactive”.
For `CCCCN(C)C`, the outcome was “inactive”.
With `CC1CCC(CO)CC1` (stereo not drawn) the outcome was “inactive”.
In the case of `O=C(O)CCC(F)(F)C(F)(F)C(F)(F)C(F)(F)C(F)(F)C(F)(F)F`, the outcome was “inactive”.

Tested on: not listed separately
Experiment: ATG_M_19_TRANS: Attagene TRANS-FACTORIAL HepG2 Assay for M19 Transcription Factor (Internal Marker) (AID 2282974)
Settings: HepG2 Attagene TRANS-FACTORIAL M19 internal marker reporter
In short: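 HepG2 cells transiently transfected with multiple GAL4-UAS reporter transcription units were exposed to chemicals for 24 h. Reporter mRNA was read by RT-PCR, 6-FAM primer extension, HpaI digestion and capillary electrophoresis; gain of signal fitted relative to DMSO.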
With `COC1=CC(=O)C[C@@H](C)[C@]12Oc1c(Cl)c(OC)cc(OC)c1C2=O` the outcome was “inactive”.
In the case of `Cc1ccccc1OCC(=O)O`, the outcome was “inactive”.
With `O=C(F)C(F)(F)C(F)(F)C(F)(F)C(F)F` the outcome was “inactive”.
With `O=C1Cc2ccccc2N1c1c(Cl)cccc1Cl` the outcome was “inactive”.
In the case of `Brc1cc(Br)c(Oc2c(Br)cc(Br)c(Br)c2Br)cc1Br`, the outcome was “inactive”.
For `CC1CCC(C(=O)O)CC1` (stereo not drawn), the outcome was “inactive”.
With `CC(C)(c1ccc(Oc2ccc(N)cc2)cc1)c1ccc(Oc2ccc(N)cc2)cc1` the outcome was “inactive”.
For `O=P(O)(O)CCC(F)(F)C(F)(F)C(F)(F)C(F)(F)C(F)(F)C(F)(F)F`, the outcome was “inactive”.
With `O=C(OC(=O)C(F)(F)C(F)(F)F)C(F)(F)C(F)(F)F` the outcome was “inactive”.
In the case of `CCc1ccccc1O`, the outcome was “inactive”.
In the case of `CCCCC(CC)C(=O)OCCOCCOCCOCCOC(=O)C(CC)CCCC` (stereo not drawn), the outcome was “inactive”.
In the case of `FC(F)=C(F)C(F)(F)C(F)(F)C(F)(F)C(F)F`, the outcome was “inactive”.
In the case of `O=CC(F)(F)C(F)(F)C(F)(F)F`, the outcome was “inactive”.
With `COC(=O)CC(C(C)=O)C(=O)OC` (stereo not drawn) the outcome was “inactive”.
With `CCCCCCOC(=O)c1ccc(O)cc1` the outcome was “inactive”.
For `CCCCc1oc2ccccc2c1C(=O)c1cc(I)c(OCCN(CC)CC)c(I)c1`, the outcome was “inactive”.
With `CC(=O)Nc1ccc(S(N)(=O)=O)cc1` the outcome was “inactive”.
In the case of `FC1(F)C=CC(F)(F)C1(F)F`, the outcome was “inactive”.
For `Cc1cc(Cc2cc(C)cc(C(C)(C)C)c2O)c(O)c(C(C)(C)C)c1`, the outcome was “inactive”.
For `Oc1ccc(Cc2ccccc2O)cc1`, the outcome was “inactive”.
For `CC1CCC(CO)CC1` (stereo not drawn), the outcome was “inactive”.
In the case of `O=C(O)CCC(F)(F)C(F)(F)C(F)(F)C(F)(F)C(F)(F)C(F)(F)F`, the outcome was “inactive”.

Tested on: not listed separately
Experiment: ATG_GAL4_TRANS: Attagene TRANS-FACTORIAL HepG2 Assay for GAL4 (Internal Marker) (AID 2282976)
Settings: HepG2 Attagene TRANS GAL4 internal marker reporter
In short: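 RT-PCR/capillary electrophoresis readout of reporter mRNA. HepG2, transient MRTU transfection (GAL4-UAS reporters), 24 h compound exposure. Background-control endpoint, positive direction vs DMSO baseline.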
For `CCOC=O`, the outcome was “inactive”.
With `CCOC(=O)c1nc(C(Cl)(Cl)Cl)n(-c2ccc(Cl)cc2Cl)n1` the outcome was “inactive”.
With `O=C(F)C(F)(F)C(F)(F)C(F)(F)C(F)F` the outcome was “inactive”.
In the case of `O=C1Cc2ccccc2N1c1c(Cl)cccc1Cl`, the outcome was “inactive”.
For `Brc1cc(Br)c(Oc2c(Br)cc(Br)c(Br)c2Br)cc1Br`, the outcome was “inactive”.
For `CCCCCCCCC1CCC(=O)O1` (stereo not drawn), the outcome was “inactive”.
In the case of `CC(C)(c1ccc(Oc2ccc(N)cc2)cc1)c1ccc(Oc2ccc(N)cc2)cc1`, the outcome was “inactive”.
In the case of `N=C(N)c1ccc(OCCCCCOc2ccc(C(=N)N)cc2)cc1`, the outcome was “inactive”.
With `O=P(O)(O)CCC(F)(F)C(F)(F)C(F)(F)C(F)(F)C(F)(F)C(F)(F)F` the outcome was “inactive”.
For `O=C(OC(=O)C(F)(F)C(F)(F)F)C(F)(F)C(F)(F)F`, the outcome was “inactive”.
For `CCCCC(CC)C(=O)OCCOCCOCCOCCOC(=O)C(CC)CCCC` (stereo not drawn), the outcome was “inactive”.
For `FC(F)=C(F)C(F)(F)C(F)(F)C(F)(F)C(F)F`, the outcome was “inactive”.
For `O=CC(F)(F)C(F)(F)C(F)(F)F`, the outcome was “inactive”.
For `CC(=O)Nc1ccc(S(N)(=O)=O)cc1`, the outcome was “inactive”.
With `c1cc[nH]c1` the outcome was “inactive”.
For `O=CC(F)(F)C(F)(F)C(F)(F)C(F)F`, the outcome was “inactive”.
For `CC1CCC(CO)CC1` (stereo not drawn), the outcome was “inactive”.
For `O=C(O)CCC(F)(F)C(F)(F)C(F)(F)C(F)(F)C(F)(F)C(F)(F)F`, the outcome was “inactive”.
